The antibiotic and cytotoxicity screens of Wong et al. (2023)
Among all 39,000 compounds or so, about 500 (1.3%) were called active. The full list was thinned out, with actives kept by preference.

system: S. aureus RN4220; experiment: growth inhibition call (relative growth <= 0.2); details: 50 µM

Structure (SMILES)	growth inhibition call
CO[C@@H]1[C@@H](O[C@@H]2O[C@H](C)[C@@H](O[C@H]3C[C@@](C)(O)[C@@H](O)[C@H](C)O3)[C@H](N(C)C)[C@H]2O)[C@@H](CC=O)C[C@@H](C)[C@@H](O[C@H]2CC[C@H](N(C)C)[C@@H](C)O2)/C=C/C=C/C[C@@H](C)OC(=O)C[C@H]1O	active
CCOC(=O)CCC(=O)OC1C(OC2C(C)C(OC3CC(C)(OC)C(O)C(C)O3)C(C)C(=O)OC(CC)C(C)(O)C(O)C(C)C(=O)C(C)CC2(C)O)OC(C)CC1N(C)C (stereo unspecified)	active
Cc1ccc2sc(N(CCCN(C)C)C(=O)c3ccc(S(=O)(=O)N(C)C4CCCCC4)cc3)nc2c1C	active
Cc1ccccc1S(=O)(=O)N1[C@@H]2c3cccc(=O)n3C[C@H]1[C@H](CO)[C@H]2C(=O)N1CCOCC1	inactive
O=C(C[C@H]1C[C@@H]2c3cc(NC(=O)Nc4ccc(C(F)(F)F)cc4)ccc3O[C@@H]2[C@H](CO)O1)NCCc1ccccc1	inactive
COc1cccc(OC)c1C(=O)NC1C(=O)N2C1SC(C)(C)C2C(=O)[O-].[Na+] (stereo unspecified)	active
Cc1noc(C)c1NC(=O)Nc1ccc2c(c1)CC(=O)N([C@H](C)CO)C[C@H](C)[C@H](CN(C)S(=O)(=O)c1cccs1)O2	inactive
CC[C@@H]1OC(=O)[C@@H](C)[C@H](O[C@H]2C[C@@](C)(OC)[C@@H](O)[C@H](C)O2)[C@@H](C)[C@H](O)[C@@](C)(O[C@@H]2O[C@H](C)C[C@H](N(C)C)[C@H]2O)C[C@H](C)C(=O)[C@@H](C)[C@H](O)[C@@]1(C)O	active
CC(=O)O[C@H]1C[C@@]2(C)[C@@H](C[C@@H](O)[C@@H]3[C@@]4(C)CC[C@@H](O)[C@@H](C)[C@@H]4CC[C@@]32C)/C1=C(/CCC=C(C)C)C(=O)O	active
C=Cn1cnc2c1c(=O)n(C)c(=O)n2C	inactive
C(=N\n1cnnc1)/c1ccco1	inactive
CS(=O)(=O)N1C[C@H](NC(=O)C2CC2)[C@H]2OCCC[C@H]21	inactive
C/C=C/C1=C(C(=O)O)N2C(=O)[C@@H](NC(=O)[C@H](N)c3ccc(O)cc3)[C@H]2SC1	active
COc1ccc(NC(=O)N(C)C[C@@H]2OCCCC[C@@H](C)Oc3ccc(NC(=O)NC(C)C)cc3C(=O)N([C@H](C)CO)C[C@@H]2C)cc1	inactive
COCC(=O)Nc1ccc2c(c1)C(=O)N(C)C[C@@H](OC)[C@H](C)CN(Cc1ccccc1OC)[C@@H](C)CO2	inactive
C[C@@H]1CCCCO[C@@H](CN(C)S(=O)(=O)c2ccc(Cl)cc2)[C@H](C)CN([C@H](C)CO)C(=O)c2cc(NS(=O)(=O)c3ccccc3)ccc2O1	inactive
Cc1cc(C(=O)O)n[nH]1	inactive
C[C@@H]1CN([C@@H](C)CO)C(=O)c2cc(NC(=O)Nc3cccc4ccccc34)ccc2O[C@@H]1CN(C)S(=O)(=O)c1ccc(F)cc1	inactive
COc1ccc(CN(C)C[C@@H]2OCCCC[C@H](C)Oc3ccc(NS(=O)(=O)c4cccs4)cc3C(=O)N([C@@H](C)CO)C[C@H]2C)cc1	inactive
C[C@H](O)C#Cc1cnc2c(c1)C(=O)N([C@H](C)CO)C[C@@H](C)[C@@H](CN(C)Cc1cncnc1)O2	inactive
COc1ccccc1-c1ccc2c(c1)O[C@@H](CN(C)C(=O)c1cccnc1)[C@@H](C)CN([C@@H](C)CO)S2(=O)=O	inactive
C[C@@H]1CN([C@@H](C)CO)C(=O)c2cc(NC(=O)NC3CCCCC3)ccc2O[C@H]1CN(C)Cc1ccc(C(=O)Nc2ccccc2N)cc1	inactive
CN(CCCCCCCCCCN(C)C(=O)Oc1cccc([N+](C)(C)C)c1)C(=O)Oc1cccc([N+](C)(C)C)c1	active
CCCCCCCCC=CCCCCCCCC(=O)[O-].[NH3+]CCO	inactive

Structure (SMILES)	growth inhibition call
Cc1ccc(S(=O)(=O)N(C)C[C@@H]2OCCCC[C@@H](C)Oc3ccc(NC(=O)Nc4ccc(F)cc4)cc3C(=O)N([C@H](C)CO)C[C@H]2C)cc1	inactive
CN1C(=O)c2cc(NC(=O)Nc3ccccc3F)ccc2OC[C@H]2O[C@@H](CC(=O)NCc3ccc(-c4ccccc4)cc3)CC[C@H]21	inactive
CC(C)NC(=O)N(C)C[C@@H]1OCCCC[C@@H](C)Oc2ccc(NS(=O)(=O)c3cn(C)cn3)cc2C(=O)N([C@H](C)CO)C[C@H]1C	inactive
CC(C)NC(=O)Nc1ccc2c(c1)C(=O)N([C@H](C)CO)C[C@H](C)[C@@H](CN(C)C(=O)Nc1ccc(F)cc1)OCCCC[C@H](C)O2	inactive
C[C@H](CO)N1C[C@H](C)[C@@H](CN(C)C(=O)Nc2ccc(C(F)(F)F)cc2)Oc2c(NC(=O)Nc3ccccc3)cccc2C1=O	inactive
C[C@@H](O)[C@H]1C(=O)N2C(C(=O)O)=C(SCCNC=N)C[C@H]12	inactive
C[C@@H]1CN([C@H](C)CO)C(=O)c2cc(NC(=O)C3CCCCC3)ccc2O[C@@H](C)CCCCO[C@H]1CN(C)C(=O)Nc1ccc(F)cc1	inactive
C[C@H]1CN([C@@H](C)CO)C(=O)c2cccc(NC(=O)Nc3ccc(C(F)(F)F)cc3)c2O[C@@H]1CN(C)C(=O)NC1CCCCC1	inactive
C[C@H]1CN([C@@H](C)CO)C(=O)c2cc(NS(C)(=O)=O)ccc2O[C@@H]1CN(C)C(=O)Nc1ccc(F)cc1	inactive
O=C(C[C@H]1CC[C@@H]2[C@H](COC[C@@H](O)CN2C(=O)Nc2ccc(Cl)cc2)O1)NCCc1ccncc1	inactive
COCC(=O)Nc1ccc2c(c1)[C@H]1C[C@H](CC(=O)N3CCOCC3)O[C@H](CO)[C@H]1O2	inactive
O=C(C[C@H]1CC[C@@H]2[C@H](COC[C@@H](O)CN2C(=O)Nc2ccc(Cl)cc2)O1)NC1Cc2ccccc2C1	inactive
C=CCNC(=O)[C@H]1[C@@H]2C(=O)O[C@@H](c3ccccc3)[C@@H](c3ccccc3)N2[C@@H](c2ccc(O)cc2)[C@]12C(=O)Nc1ccc(C#CC3=CCCCC3)cc12	inactive
C[C@@H]1CN([C@@H](C)CO)C(=O)c2cccc(NC(=O)c3ccc(-c4nccs4)cc3)c2O[C@H]1CN(C)S(=O)(=O)c1cn(C)cn1	inactive
CCCNC(=O)N1C[C@@H](O)COC[C@H]2O[C@@H](CC(=O)N3CCN(C)CC3)CC[C@@H]21	inactive
C[C@H](O)C#Cc1cnc2c(c1)C(=O)N([C@@H](C)CO)C[C@H](C)[C@@H](CN(C)C(=O)Nc1ccc(C(F)(F)F)cc1)O2	inactive
C[C@@H]1CN([C@@H](C)CO)C(=O)Cc2cc(NC(=O)Nc3ccccc3)ccc2O[C@@H]1CN(C)Cc1ccc(C(F)(F)F)cc1	inactive
CCCC#Cc1ccc2c(c1)O[C@@H](CN(C)S(=O)(=O)c1cccc(F)c1)[C@@H](C)CN([C@H](C)CO)S2(=O)=O	inactive
CO[C@H](CN(C)C(=O)C1CCOCC1)[C@H](C)CN(C(=O)Nc1ccc(C(F)(F)F)cc1)[C@@H](C)CO	active
Cc1onc(C(=O)O)c1[N+](=O)[O-]	inactive
CCC1OC(=O)C(C)C(OC2CC(C)(OC)C(O)C(C)O2)C(C)C(OC2OC(C)CC(N(C)C)C2O)C(C)(O)CC(C)C2NC(COCCOC)OC(C2C)C1(C)O (stereo unspecified)	active
C[C@@H]1CN([C@@H](C)CO)C(=O)c2cc(C#Cc3ccncc3)cnc2O[C@H]1CN(C)S(=O)(=O)c1ccccc1F	inactive
C[C@@H]1CN([C@@H](C)CO)S(=O)(=O)c2ccc(C#Cc3ccccc3)cc2O[C@H]1CN(C)C(=O)CN(C)C	inactive
COc1cccc(S(=O)(=O)N(C)C[C@H]2OCc3cn(nn3)CCCC(=O)N([C@H](C)CO)C[C@@H]2C)c1	inactive

Structure (SMILES)	growth inhibition call
C[C@@H]1CN([C@@H](C)CO)C(=O)c2cccc(NS(C)(=O)=O)c2O[C@@H]1CN(C)C(=O)Nc1ccc2c(c1)OCO2	inactive
COc1cc(CN)cc(OC)c1OC	inactive
CC(C)N1C[C@H](C)[C@@H](CN(C)Cc2ccc(Oc3ccccc3)cc2)Oc2c(NC(=O)C3CCN(C)CC3)cccc2C1=O	inactive
NC1=CC(=O)c2ccccc2C1=O	inactive
OC[C@H]1O[C@H]2O[C@@H]3[C@@H](O)[C@H](O)[C@H](O[C@@H]4[C@@H](O)[C@H](O)[C@H](O[C@@H]5[C@@H](O)[C@H](O)[C@H](O[C@@H]6[C@@H](O)[C@H](O)[C@H](O[C@@H]7[C@@H](O)[C@H](O)[C@H](O[C@@H]8[C@@H](O)[C@H](O)[C@H](O[C@@H]1[C@@H](O)[C@@H]2O)O[C@@H]8CO)O[C@@H]7CO)O[C@@H]6CO)O[C@@H]5CO)O[C@@H]4CO)O[C@@H]3CO	inactive
Cc1ccc(S(=O)(=O)Nc2cccc3c2O[C@H](CN(C)Cc2ccc(C(F)(F)F)cc2)[C@H](C)CN([C@@H](C)CO)C3=O)cc1	inactive
O=C([O-])C1=C(CSc2nnnn2CS(=O)(=O)[O-])CSC2C(NC(=O)C(O)c3ccccc3)C(=O)N12.[Na+].[Na+] (stereo unspecified)	active
Cc1ccc(CNc2ccc3c(c2)ncn3C2CCCCC2)cc1	active
CCC(=O)OC1C(OC2C(C)C(OC3CC(C)(OC)C(O)C(C)O3)C(C)C(=O)OC(CC)C(C)(O)C(O)C(C)C(=O)C(C)CC2(C)O)OC(C)CC1N(C)C.CCCCCCCCCCCCOS(=O)(=O)O (stereo unspecified)	inactive
C[C@@H]1CN([C@H](C)CO)C(=O)Cc2cc(NC(=O)CCCCCC(=O)Nc3ccccc3N)ccc2O[C@H]1CN(C)C(=O)Nc1ccc(F)cc1	inactive
CO[C@H]1O[C@H](COC(=O)NCCCCCC(=O)NO)[C@@H](OC(=O)Nc2ccccc2)[C@@H]2OC(=O)[C@H](Cc3cccc(Br)c3)C/C=C/C[C@@H](Cc3cccc(Br)c3)C(=O)O[C@@H]12	inactive
Cc1cc(C)cc(C(=O)N(C)[C@H](Cc2ccc(-c3ccccc3)cc2)C(=O)N[C@@H](Cc2c[nH]c3ccccc23)C(=O)O)c1	active
C[C@H]1CN([C@@H](C)CO)C(=O)c2cc(NC(=O)C3CCCCC3)ccc2O[C@H]1CN(C)Cc1ccc(Cl)c(Cl)c1	inactive
COc1ccc(S(=O)(=O)Nc2ccc3c(c2)C(=O)N([C@@H](C)CO)C[C@H](C)[C@@H](CN(C)S(C)(=O)=O)OCCCC[C@@H](C)O3)cc1	inactive
C[C@@H]1CN([C@H](C)CO)S(=O)(=O)c2ccc(C#Cc3ccc(F)cc3)cc2O[C@H]1CN(C)C(=O)CN(C)C	inactive
O=C(N[C@H](c1ccc(F)cc1)c1ccc2ccccc2n1)C1CCN(CCOc2ccc(Cl)cc2Cl)CC1	inactive
Cn1c(=O)c2c(nc(NCCO)n2C)n(C)c1=O	inactive
C[C@H]1CN([C@@H](C)CO)C(=O)c2cc(C3=CCCC3)cnc2O[C@H]1CN(C)C(=O)Nc1ccc(C(F)(F)F)cc1	inactive
COc1ccc(S(=O)(=O)Nc2cccc3c2O[C@@H](CN(C)S(=O)(=O)c2cn(C)cn2)[C@@H](C)CN([C@H](C)CO)C3=O)cc1	inactive
O=C(Cn1cnnn1)NC1C(=O)N2C(C(=O)O)=C(CSc3nncs3)CSC12 (stereo unspecified)	active
C[C@H]1CN([C@@H](C)CO)C(=O)c2cc(NC(=O)Nc3ccc(C(F)(F)F)cc3)ccc2O[C@H]1CN(C)Cc1ccc(C(=O)O)cc1	inactive
C[C@@H]1CCCCO[C@@H](CN(C)Cc2ccncc2)[C@@H](C)CN([C@@H](C)CO)C(=O)c2cc(NC(=O)Nc3ccc4c(c3)OCO4)ccc2O1	inactive
C[C@@H]1CN([C@H](C)CO)C(=O)c2cccc(NC(=O)Nc3ccc(F)cc3)c2O[C@H]1CN(C)C(=O)Nc1ccc(C(F)(F)F)cc1	inactive
